According to the supplement of paper PMC9135407:
Several values for one entry are separate records, joined by “and”; a condition that tells them apart may be missing. Identical values can stand only once. Counter-ions that a name gives are not always drawn. Hit rate of the full screen: of about 5,800 compounds, about 620 (11%) showed activity. The sample as a whole holds a higher share of actives than the screen did. Values without a mark were called inactive.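 How the source made its calls: active = score above a cut-off or among the top three wells of a plate; in these data no inactive exceeds 0.85.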

Test system: primary human hepatic stellate cells (donor 1)
Assay: scaled lipid accumulation score (0 = DMSO-like, 1 = nortriptyline-like); higher = stronger HSC inactivation (lipid re-accumulation), active = hit call of the paper
Details: 48 h
[1] = library stock concentration: 1 mM
[2] = library stock concentration: 3.33 mM
[3] = library stock concentration: 10 mM
[4] = library stock concentration: 80 uM
[5] = library stock concentration: 400 uM
[6] = library stock concentration: 2 mM

**Q.** How did the “scaled lipid accumulation score” value [1] turn out when `COC(=O)CCCCCCC1C(O)CC(O)C1CCC(O)C#Cc1ccccc1F` (centres undefined) was run?
**A.** ≤ 0

**Q.** For `NC(=S)NCCC[C@H](N)C(=O)O` [L-Thiocitrulline (hydrochloride)], which “scaled lipid accumulation score” value [1] is on record?
**A.** 0.048

**Q.** For `NC(=S)NCCC[C@H](N)C(=O)O` [Thiocitrulline [L-Thiocitrulline]], which “scaled lipid accumulation score” value (library stock concentration: 26.1 mM) is on record?
**A.** 0.069

**Q.** With `Cc1cccc(CC(=O)N2CCc3c2ccc(-c2cn(C)c4ncnc(N)c24)c3F)n1` as the molecule, how does the “scaled lipid accumulation score” value [2] read?
**A.** ≤ 0

**Q.** What about the “scaled lipid accumulation score” value [3] of the same molecule?
**A.** ≤ -0.001

**Q.** Which “scaled lipid accumulation score” value [3] does the source give for `CCN(CC)CCNC(=O)c1ccc(NS(C)(=O)=O)cc1` [Sematilide monohydrochloride monohydrate] here?
**A.** ≤ -0.07

**Q.** With `COc1cc(C(=O)NCc2ccc(OCCN(C)C)cc2)cc(OC)c1OC` [Trimethobenzamide hydrochloride] as the molecule, how does the “scaled lipid accumulation score” value read?
**A.** ≤ 0

**Q.** What about the “scaled lipid accumulation score” value (library stock concentration: 4.7 mM) of the same molecule?
**A.** 0.028

**Q.** And the “scaled lipid accumulation score” value [3]?
**A.** ≤ 0

**Q.** `CCC(CC)CNc1cc(C(=O)NCCN(C)C)cc(S(=O)(=O)Nc2ccc(OC)cc2)c1` was tested. Which “scaled lipid accumulation score” value [3] did it give?
**A.** 0.996 (active)

**Q.** How did the “scaled lipid accumulation score” value [2] turn out when `O=c1[nH][nH]c2nnc(-c3c(-c4ccccc4)nn4ccccc34)cc12` [ERK Inhibitor II, Negative Control] was run?
**A.** ≤ 0

**Q.** Which results are given for `C=CC[N+]1([C@H]2C[C@H]3[C@@H]4CC[C@H]5C[C@H](O)[C@@H](N6CCOCC6)C[C@]5(C)[C@H]4CC[C@]3(C)[C@H]2OC(C)=O)CCCC1` [Rocuronium Bromide]?
**A.** scaled lipid accumulation score [2]: ≤ 0; scaled lipid accumulation score [3]: ≤ 0

**Q.** For `COc1ccc(C2(O)OC(=O)C(c3ccc4c(c3)OCO4)=C2Cc2cc(OC)c(OC)c(OC)c2)cc1` (centres undefined), which “scaled lipid accumulation score” value [3] is on record?
**A.** 0.037

**Q.** `CCCCCCCCCCCC(=O)CC(=O)N[C@H]1CCOC1=O` [N-3-oxo-tetradecanoyl-L-Homoserine lactone] was tested. Which “scaled lipid accumulation score” value [1] did it give?
**A.** ≤ 0

**Q.** With `CC/C=C\C/C=C\C/C=C\CCCCCCCCCCCC(=O)O` [Docosatrienoic acid (22:3 n-3)] as the molecule, how does the “scaled lipid accumulation score” value [1] read?
**A.** ≤ -0.021

**Q.** For `COc1cccc2c1[C@@H]1CN(CCCCn3c(=O)[nH]c4c(sc5ncc(-c6ccccc6)nc54)c3=O)C[C@@H]1CO2.Cl` [Fiduxosin hydrochloride], which “scaled lipid accumulation score” value [3] is on record?
**A.** 0.863 (active)

**Q.** How did the “scaled lipid accumulation score” value [1] turn out when `COc1ccc(/C=C/c2ccccc2F)cc1` was run?
**A.** 0.063

**Q.** `C/N=C(/NC#N)NCCSCc1csc(NC(=N)N)n1` [Tiotidine] was tested. Which “scaled lipid accumulation score” value (library stock concentration: 6.4 mM) did it give?
**A.** ≤ -0.006

**Q.** What about the “scaled lipid accumulation score” value [3] of the same molecule?
**A.** 0.044

**Q.** For `COc1cc2c(NC3CCN(C(C)C)CC3)nc(C3CCCCC3)nc2cc1OCCCN1CCCC1`, which “scaled lipid accumulation score” value [4] is on record?
**A.** ≤ 0

**Q.** And the “scaled lipid accumulation score” value [5]?
**A.** ≤ 0

**Q.** What about the “scaled lipid accumulation score” value [6] of the same molecule?
**A.** 0.354

**Q.** And the “scaled lipid accumulation score” value [3]?
**A.** 0.14

**Q.** How did the “scaled lipid accumulation score” value [4] turn out when `COc1cc2nc(N3CCCN(C)CC3)nc(NC3CCN(Cc4ccccc4)CC3)c2cc1OC` was run?
**A.** ≤ 0

**Q.** What about the “scaled lipid accumulation score” value [5] of the same molecule?
**A.** ≤ 0

**Q.** And the “scaled lipid accumulation score” value [6]?
**A.** 0.569

**Q.** And the “scaled lipid accumulation score” value [2]?
**A.** 0.42

**Q.** And the “scaled lipid accumulation score” value [3]?
**A.** 0.096 and 0.353 and 0.204

**Q.** For `COc1cc2nc(N3CCCN(C)CC3)nc(NC3CCN(Cc4ccccc4)CC3)c2cc1OC.Cl.Cl.Cl.O`, which “scaled lipid accumulation score” value [1] is on record?
**A.** 0.804 (active)

**Q.** Which “scaled lipid accumulation score” value [2] does the source give for `Nc1nccc(-c2c(-c3ccc(F)cc3)ncn2C2CCNCC2)n1` here?
**A.** ≤ 0

**Q.** With `O=S1(=O)c2cccc3cccc(c23)N1CCCN1CCN(c2ccc(F)cc2)CC1` [Fananserin] as the molecule, how does the “scaled lipid accumulation score” value [3] read?
**A.** 0.048

**Q.** How did the “scaled lipid accumulation score” value [3] turn out when `CS(=O)(=O)O.N=C(N)SCCc1ccc(OCc2ccc([N+](=O)[O-])cc2)cc1` [KB-R7943 mesylate] was run?
**A.** 0.99 (active)

**Q.** For `N=C(N)SCCc1ccc(CCSC(=N)N)cc1` [1,4-PBIT (dihydrobromide)], which “scaled lipid accumulation score” value [1] is on record?
**A.** 0.049

**Q.** Which “scaled lipid accumulation score” value [1] does the source give for `N=C(N)SCCc1cccc(CCSC(=N)N)c1` [1,3-PBIT (dihydrobromide)] here?
**A.** ≤ 0

**Q.** For `C=CCNC(N)=S` [Allylthiourea], which “scaled lipid accumulation score” value [2] is on record?
**A.** ≤ 0

**Q.** And the “scaled lipid accumulation score” value [3]?
**A.** ≤ -0.001

**Q.** `C=CCNC(N)=S` was tested. Which “scaled lipid accumulation score” value [3] did it give?
**A.** ≤ 0

**Q.** For `CCCCCCCCCCCCCCNC(=O)C1CCCCC1` [N-Cyclohexanecarbonyltetradecylamine], which “scaled lipid accumulation score” value [1] is on record?
**A.** 0.008

**Q.** What does the source list for `CC(C)c1noc(N2CCC(COc3ccc(-c4ccc(S(C)(=O)=O)cc4)nc3)CC2)n1`?
**A.** scaled lipid accumulation score [2]: 0.019; scaled lipid accumulation score [3]: 0.16

**Q.** Which “scaled lipid accumulation score” value [2] does the source give for `Oc1cc(O)c(Cl)cn1` [Gimeracil] here?
**A.** 0.014

**Q.** And the “scaled lipid accumulation score” value [3]?
**A.** 0.04

**Q.** With `COC(=O)Nc1nc2ccc(SC(C)C)cc2[nH]1` [Methiazole] as the molecule, how does the “scaled lipid accumulation score” value read?
**A.** ≤ 0

**Q.** With `CCCSc1ccc2nc(NC(=O)OC)[nH]c2c1` [Albendazole] as the molecule, how does the “scaled lipid accumulation score” value [3] read?
**A.** 0.892 (active)

**Q.** What does the source list for `CCCSc1ccc2[nH]c(NC(=O)OC)nc2c1` [Albendazole]?
**A.** scaled lipid accumulation score: 0.176; scaled lipid accumulation score [2]: ≤ 0; scaled lipid accumulation score (library stock concentration: 7.5 mM): 0.449 and ≤ 0; scaled lipid accumulation score [3]: ≤ -0.027 and 0.562
